High-throughput results deposited in PubChem BioAssay by National Center for Advancing Translational Sciences (NCATS).
Pf growth 48h: inhibits P. falciparum growth in the first generation, 48 h. P. falciparum luciferase growth in erythrocytes, 48 h. Potency, µM (series often up to 28.7 µM), inactives show at the highest dose activity change, negative = inhibition, actives largely listed as inhibitors. 310,000 compounds, 5.9% hits. AID 504832; further: potency means the concentration at half of the fitted maximal effect; on the % scale 0 is the no-effect control and ±100 the full control effect
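Read-out is firefly luciferase luminescence from an integrated reporter in P. falciparum, so falling signal marks reduced parasite growth. Infected erythrocytes were at 2% hematocrit and 0.1% parasitemia (final) in Albumax-supplemented RPMI 1640.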
CHX counter: counter-screen hit for Shiga toxin inhibitors, cycloheximide; cell reporter, cycloheximide protein synthesis inhibition counterscreen; max response, %; 300,000 compounds, 12% hits; AID 2314; in the data active means max response mostly above about 13%, no sharp cut-off; inactive means mostly below about 14%; further: read at 38.3 µM for the half of the compounds with a filed dose; 0% is about no effect
LmPK inhibitor: LmPK (Leishmania mexicana) enzyme inhibition. Potency, µM (top dose mostly 57.5 µM), without a hit: at the highest dose activity change, negative = inhibition, hits mostly inhibitors. 290,000 compounds, 0.37% hits. purified LmPK, Kinase-Glo ATP luminescence, 1 h; further: potency means the concentration at half of the fitted maximal effect; on the % scale 0 is the no-effect control and ±100 the full control effect
Target sequence (Q27686 whole entry, looked up): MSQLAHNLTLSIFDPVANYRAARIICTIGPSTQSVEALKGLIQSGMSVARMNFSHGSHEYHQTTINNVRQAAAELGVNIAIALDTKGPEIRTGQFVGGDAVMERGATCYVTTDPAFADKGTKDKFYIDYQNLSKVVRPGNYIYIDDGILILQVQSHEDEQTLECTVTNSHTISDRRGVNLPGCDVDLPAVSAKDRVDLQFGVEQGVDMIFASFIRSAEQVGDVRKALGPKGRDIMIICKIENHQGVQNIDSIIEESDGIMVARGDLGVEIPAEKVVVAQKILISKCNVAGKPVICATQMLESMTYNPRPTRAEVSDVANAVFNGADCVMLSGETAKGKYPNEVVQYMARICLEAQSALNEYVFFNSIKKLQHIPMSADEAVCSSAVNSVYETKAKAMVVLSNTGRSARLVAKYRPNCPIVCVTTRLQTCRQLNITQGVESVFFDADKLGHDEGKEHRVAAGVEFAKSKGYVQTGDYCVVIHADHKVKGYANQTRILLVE
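Screened at intermediate enzyme activity to detect both inhibitors and activators: LmPK at 0.1 nM, with a 0.5 nM enzyme column as activation reference. PEP 0.5 mM, ADP 0.1 mM; ATP detected by luminescence after 1 h.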
Shiga inhibitor: Shiga toxin inhibition; Vero cells, Shiga toxin protein synthesis inhibition reporter; inhibition, % at 38.7 µM; 290,000 compounds, 9.2% hits; in the data active means inhibition mostly above about 28%, no sharp cut-off; inactive means mostly below about 43%; further: 0% is about no effect
Pf growth 96h: inhibits malaria parasite growth, 96 h | P. falciparum luciferase reporter growth, 96 h | Potency, µM (highest dose often 28.7 µM), for inactives: at the top dose activity change, negative = inhibition, most hits filed as inhibitors | 320,000 compounds, 6.9% hits; further: potency means the concentration at half of the fitted maximal effect; on the % scale 0 is the no-effect control and ±100 the full control effect
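Luminescence readout: decreased luciferase signal marks inhibited growth of reporter-expressing P. falciparum in infected red cells (2% hematocrit, 0.05% parasitemia final), exposed to compound two generations (96 h, 37 C, 5% CO2).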
* marks the source's active call; other numbers are inactive results; [ ] = another dose, or the depositor's remark. Hits are enriched below; roughly 22% of the tested compounds scored in any of these assays. Unless noted, the call rests on the fitted dose curve; in most records, active means well fitted inhibition curve with a large enough effect; inconclusive means small, poorly fitted or top-dose-only effect, or another doubt; inactive means no such curve, though single readings can be large or run the other way.

CC1(C)Cn2c(nnc2-c2cccc(O)c2)S1 was read as Pf growth 48h 44.1%, CHX counter 24.5*, LmPK inhibitor -5.3%, Shiga inhibitor 66.4* and Pf growth 96h 11.7µM*.
O=C(CSc1ncn[nH]1)N/N=C/c1ccc(Br)cc1 was read as Pf growth 48h -12.0%, CHX counter 9.9, LmPK inhibitor -3.8%, Shiga inhibitor 24.6 and Pf growth 96h inconclusive.
COCC(=O)Nc1ccc2c(c1)OCC(=O)N2Cc1ccccc1F was read as Pf growth 48h 0.3%, CHX counter 1.4, LmPK inhibitor -1.8%, Shiga inhibitor -7.9 and Pf growth 96h -21.8%.
CCCc1c(C(=O)OCC)[nH]c2c1C(=O)CCC2 was read as CHX counter -1.9, LmPK inhibitor 0.8%, Shiga inhibitor 10.4 and Pf growth 96h inconclusive.
For COc1cccc([C@@H]2Oc3ccc(Br)cc3C(=O)[C@H]2OC(=O)NC2CCCC2)c1 the results were Pf growth 48h -6.3%, CHX counter -1.7, LmPK inhibitor -0.4%, Shiga inhibitor 11.9 and Pf growth 96h -27.1%.
`Cc1ccc(-n2nc(C(=O)N/N=C/c3cccc(C(F)(F)F)c3)c3ccccc3c2=O)cc1C` gave Pf growth 48h -19.7%, CHX counter -2.9, LmPK inhibitor 5.7%, Shiga inhibitor -0.6 and Pf growth 96h 1.2%.
Screening CC(=O)c1ccc2oc3ccccc3c(=O)c2c1 returned Pf growth 48h 78.1%, CHX counter 15.1, LmPK inhibitor -3.1%, Shiga inhibitor 16.6* and Pf growth 96h 131.3%.
O=[N+]([O-])C1C(c2ccccc2)=NOC1c1ccccc1O (centres undefined) was read as Pf growth 48h 17.0%, CHX counter 23.8*, LmPK inhibitor -3.6%, Shiga inhibitor 24.6* and Pf growth 96h inconclusive.
CCC(C)NC(=O)c1ccc(CSCc2cccc(F)c2)o1 (centres undefined) was read as CHX counter 25.0*, LmPK inhibitor 0.7%, Shiga inhibitor 32.9 and Pf growth 96h inconclusive.
`COCC(=O)Nc1ccc(N(C)C)cc1` gave Pf growth 48h 30.3%, CHX counter 12.7, LmPK inhibitor -1.1% and Shiga inhibitor 39.1.
For CC(=O)NC(Cc1ccccc1)c1ccc2c(c1)OCCCO2 (centres undefined) the results were Pf growth 48h -6.9%, CHX counter 10.9, LmPK inhibitor -0.4%, Shiga inhibitor active and Pf growth 96h -13.6%.
Screening COc1cc(OC)cc(-n2nnnc2SCC(=O)N2CCCC2)c1 returned Pf growth 48h 14.7%, CHX counter -3.0, LmPK inhibitor 4.8%, Shiga inhibitor 2.1 and Pf growth 96h inconclusive.
Screening Cc1ncc(N=Nc2ccc(F)cc2)c(-c2ccc(Cl)cc2)n1 returned Pf growth 48h inconclusive, CHX counter -3.1, LmPK inhibitor 3.8%, Shiga inhibitor -3.9 and Pf growth 96h 21.0%.
For CCCCC/C=C\C/C=C\C/C=C\C/C=C\CCCC(=O)NCCO the results were CHX counter 4.9 and Shiga inhibitor -1.8.
`Cc1cc(/C=N\NC(=O)CC(=O)NC2CCCCC2)c(C)n1-c1ccc(Cl)c(Cl)c1` gave Pf growth 48h 4.7%, CHX counter -2.0, LmPK inhibitor 4.9%, Shiga inhibitor 25.8 and Pf growth 96h inconclusive.
COc1ccc(NC(=O)CC(=O)Nc2ccc(OC)cc2OC)c(OC)c1 was read as Pf growth 48h 6.0%, CHX counter 1.1, LmPK inhibitor 1.9%, Shiga inhibitor -9.5 and Pf growth 96h inconclusive.
Screening CCn1cc(/C=N/NC(=O)c2ccc3c(c2)OCO3)cn1 returned Pf growth 48h -32.4%, CHX counter 35.2*, LmPK inhibitor -3.4%, Shiga inhibitor 23.8 and Pf growth 96h 56.6%.
`O=C(N/N=C/C=C\c1ccccc1[N+](=O)[O-])c1ccncc1` gave Pf growth 48h -4.4%, CHX counter 1.0, LmPK inhibitor 11.4%, Shiga inhibitor -8.5 and Pf growth 96h -3.5%.
O=C(NC1CCCCC1)NC1CC2CCCC(C1)N2C1CCCC1 (centres undefined) was read as Pf growth 48h 2.2%, CHX counter -3.3, LmPK inhibitor 1.9%, Shiga inhibitor -11.9 and Pf growth 96h 13.1µM*.
`NC(=O)C1CCN(C(=O)c2ccc3c(=O)n(Cc4ccco4)c(SCc4ccc([N+](=O)[O-])cc4)nc3c2)CC1` gave Pf growth 48h 11.7µM*, CHX counter 9.9, LmPK inhibitor 10.1%, Shiga inhibitor -2.4 and Pf growth 96h inconclusive.
